According to PubChem BioAssay (NCATS):
Values without a mark were called inactive. Inconclusive results are not listed. Where a call stands in place of a potency, no number is given. Active and inactive are the calls of the source. Unless noted, calls come from the whole dose curve; as a rule, active = well fitted curve in the direction sought with a large enough effect; inconclusive = small, poorly fitted or top-dose-only effect, or another doubt; inactive = no such curve, though single readings can be large; an effect the other way counts as inactive or inconclusive.

Key:
[1] = target: Tyrosine-protein kinase Yes (Homo sapiens) (UniProt P07947); assay: qHTS for small molecule inhibitors of Yes1 kinase: Primary Screen (AID 686947); note: nearly all actives have a fitted effect of over 60% in size; note: potency is the fitted concentration of half-maximal effect
Sequence of Tyrosine-protein kinase Yes (Homo sapiens) (P07947 whole entry, looked up): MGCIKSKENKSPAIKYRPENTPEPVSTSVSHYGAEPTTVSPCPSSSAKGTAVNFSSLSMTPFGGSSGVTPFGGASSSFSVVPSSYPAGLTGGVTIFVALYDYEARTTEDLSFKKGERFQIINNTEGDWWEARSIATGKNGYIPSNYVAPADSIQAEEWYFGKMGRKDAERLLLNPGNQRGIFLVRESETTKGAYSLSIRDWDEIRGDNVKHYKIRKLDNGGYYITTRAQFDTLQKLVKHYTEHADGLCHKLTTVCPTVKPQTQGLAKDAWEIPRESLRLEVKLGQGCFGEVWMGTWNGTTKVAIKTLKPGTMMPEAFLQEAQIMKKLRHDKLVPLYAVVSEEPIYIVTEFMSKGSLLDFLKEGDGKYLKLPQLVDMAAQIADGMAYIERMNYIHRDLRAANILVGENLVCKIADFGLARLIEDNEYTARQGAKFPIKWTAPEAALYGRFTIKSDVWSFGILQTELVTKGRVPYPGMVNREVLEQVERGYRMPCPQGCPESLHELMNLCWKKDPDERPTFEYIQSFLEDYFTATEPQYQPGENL
Procedure, shortened: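 In this qHTS format, inhibition is expressed relative to DMSO controls with enzyme (maximum) and without enzyme (minimum). The 60 min room-temperature reaction uses 0.1 mM ATP, with ADP detected by luminescence.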

[2] = qHTS for small molecule inhibitors of Yes1 kinase: Counter Assay (AID 686950);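 note: no kinase present so only ADP-Glo detection of a fixed ADP amount is tested; luminescence from ADP-Glo reporting ADP in a fixed ATP and ADP mixture; series mostly up to about 77 µM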
Procedure, shortened: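 ADP-Glo luminescence read after a 60 min room-temperature incubation of compound with an ATP/ADP mix (0.08 mM/0.02 mM) and no kinase, following a 20 min compound preincubation. Signal scaled between ATP+ADP (max) and 0.1 mM ATP-only (min) wells; Tris pH 7.5, Mg2+, DTT.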

[3] = qHTS assay for small molecule agonists of the antioxidant response element (ARE) signaling pathway measured by Nrf2-dependant transcriptional activity (AID 720636; active = well fitted curve in the direction sought with a large enough effect in the repeat runs; an effect the other way counts as inactive or inconclusive;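 note: HepG2 cells with an ARE-driven luciferase reporter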)
Procedure, shortened: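 First, ARE-luc HepG2 cells attached for 6 hr at 37 C in 1% dialyzed FBS medium. Next, compound or DMSO was added and incubated 16 hr. Finally, ONE-Glo reagent was added and luminescence measured after 30 min.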

[4] = qHTS assay for small molecule agonists of the antioxidant response element (ARE) signaling pathway measured by Nrf2-dependant transcriptional activity - cell viability counter screen (AID 720653; active = well fitted curve in the direction sought with a large enough effect in the repeat runs; an effect the other way counts as inactive or inconclusive); conditions: ARE-bla HepG2 viability, CellTiter-Glo ATP luminescence, 16 h; active compounds read low
Procedure, shortened: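 Cytotoxicity counter screen: intracellular ATP quantified by CellTiter-Glo luminescence in the same ARE-bla HepG2 plates, after 16 h compound exposure and a 2 h beta-lactamase substrate step.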

[5] = target: Nuclear receptor ROR-gamma (Homo sapiens) (UniProt P51449); assay: qHTS assay for small molecule antagonists of the retinoid-related orphan receptor gamma (ROR-gamma) signaling pathway (AID 651802);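 note: CHO cells with doxycycline-induced ROR-gamma expression; luciferase reporter luminescence driven by ROR response element; series mostly up to about 92 µM; nearly all actives have a fitted effect of over 60% in size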
Sequence of Nuclear receptor ROR-gamma (Homo sapiens) (P51449 whole entry, looked up): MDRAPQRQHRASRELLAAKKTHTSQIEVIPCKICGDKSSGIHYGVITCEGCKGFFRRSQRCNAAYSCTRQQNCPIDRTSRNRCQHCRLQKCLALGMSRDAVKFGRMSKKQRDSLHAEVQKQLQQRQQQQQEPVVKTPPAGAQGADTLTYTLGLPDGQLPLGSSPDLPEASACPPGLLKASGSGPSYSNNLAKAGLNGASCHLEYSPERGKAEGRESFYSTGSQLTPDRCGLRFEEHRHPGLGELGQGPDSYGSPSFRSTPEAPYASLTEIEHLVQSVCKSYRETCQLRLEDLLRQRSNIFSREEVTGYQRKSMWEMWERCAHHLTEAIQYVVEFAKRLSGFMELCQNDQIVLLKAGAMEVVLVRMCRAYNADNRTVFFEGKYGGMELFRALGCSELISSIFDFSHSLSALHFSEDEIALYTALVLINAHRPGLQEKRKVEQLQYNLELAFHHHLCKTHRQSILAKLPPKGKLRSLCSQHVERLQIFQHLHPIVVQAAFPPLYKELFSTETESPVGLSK
Procedure, shortened: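 Luciferase read-out: ONE-Glo luminescence after 30 min at room temperature, following 16hr doxycycline induction at 37C, 5% CO2 of CHO cells with TET-inducible ROR and RORE-LUC reporter; decreased luminescence = reduced reporter activity.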

[6] = qHTS assay for small molecule antagonists of the retinoid-related orphan receptor gamma (ROR-gamma) signaling pathway - cell viability counter screen (AID 720652; active = well fitted curve in the direction sought with a large enough effect in the repeat runs; an effect the other way counts as inactive or inconclusive;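 note: CHO reporter cells with doxycycline-induced ROR-gamma expression; series mostly up to about 92 µM; compound exposure lasted 16 hr before ATP read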)
Procedure, shortened: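 CHO RORE-LUC/TET-ROR line, 1,000 cells/well, 37 C 5% CO2 5 hr; cpd or DMSO + doxycycline induction, 16 hr. CellTiter-Glo, 30 min RT, luminescence = ATP content.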

[7] = target: Arylsulfatase A (Homo sapiens) (UniProt P15289); assay: qHTS screen for enhancers of Arylsulfatase A (ASA1): LOPAC Validation Assay (AID 720538); conditions: outcome: dose series up to 57.5 µM
Sequence of Arylsulfatase A (Homo sapiens) (P15289 whole entry, looked up): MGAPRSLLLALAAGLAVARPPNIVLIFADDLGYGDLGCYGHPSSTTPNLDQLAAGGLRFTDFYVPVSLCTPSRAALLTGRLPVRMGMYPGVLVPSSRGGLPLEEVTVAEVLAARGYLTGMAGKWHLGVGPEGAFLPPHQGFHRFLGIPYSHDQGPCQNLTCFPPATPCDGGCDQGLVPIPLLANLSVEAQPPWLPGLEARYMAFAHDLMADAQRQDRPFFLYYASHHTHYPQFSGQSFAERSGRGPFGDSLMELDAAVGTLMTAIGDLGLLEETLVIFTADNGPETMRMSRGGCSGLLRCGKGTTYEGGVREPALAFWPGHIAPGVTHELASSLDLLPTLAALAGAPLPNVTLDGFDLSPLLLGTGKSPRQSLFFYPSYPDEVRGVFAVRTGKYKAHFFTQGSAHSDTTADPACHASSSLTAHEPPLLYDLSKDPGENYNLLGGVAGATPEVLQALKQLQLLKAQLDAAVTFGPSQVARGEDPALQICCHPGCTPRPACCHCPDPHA
Procedure, shortened: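 SV40-transformed skin fibroblasts from an MLD patient (ASA-I179S) were treated with compounds for 48h at 37 degree C, then lysed with 0.5mM pNCS final substrate for 14h at room temperature; NaOH stop, fluorescence read (Ex=525 nm; Em=598 nm).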

[8] = qHTS for compounds that reverse cellular toxicity of Amyloid beta (A-beta) peptide in yeast: LOPAC Validation Assay (AID 720559)
Procedure, shortened: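 Yeast cells expressing toxic A-beta were combined with pinned compounds in growth medium and incubated 48 hr at 30 C. Growth was read as absorbance at 600 nm and normalized to DMSO and to an equimolar FeCl3/clioquinol positive control.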

[9] = qHTS for Activators of Parkin Expression: LOPAC Validation Assay (NLuc Reporter) (AID 720572)
Source text: Parkin is an E3 ubiquitin ligase localized in the cytosol of cells expressed in many tissues, including brain, skeletal muscle, heart and liver tissues. One hour after stress induction by mitochondrial uncouplers (which mimic mitochondria damage by decreasing the mitochondrial inner membrane electrochemical gradient that is used to produce ATP), Parkin translocates from the cytosol to mitochondria in many cultured cell types, including neurons and HeLa cells. Administration of other mitochondrial poisons, such as Paraquat and azide in cells lacking mitochondrial DNA (mtDNA), induces Parkin translocation to mitochondria. […] It was proposed that Parkin (together with Pink1) mediates a mitochondrial quality control pathway to maintain organelle population fidelity by removing damaged mitochondria. Understanding the normal physiologic role of Parkin (and Pink1) may uncover novel treatment strategies for sporadic Parkinson's disease patients with mutation in these genes.
A cell based qHTS in 1536 well format was developed assess modulation of Parkin expression using a neuronal cell line that stably expresses a stably expresses a luminescent coincidence reporter (FLuc and NLuc reporters) behind the Parkin promoter. The LOPAC library is used to validate the assay for quantitative high-throughput screening. The data herein reports the signal from the NLuc reporter. An increase in this signal = activation of Parkin expression. For this assay , a positive control normalized signal increase corresponding to a high quality qHTS curve class in both luminescent channels is the desired outcome for this assay.
NIH Chemical Genomics Center [NCGC]
NIH Molecular Libraries Probe Centers Network [MLPCN] […]
Five microliters (1,500 cells/well) of the Parkin coincidence reporter cells were seeded to 1536 well assay plates (Greiner Catalog # 789173-F) and incubated at 37 C, 5% CO2 for 24 hours. […] The FLuc luminescence signal was obtained using the PerkinElmer ViewLux plate imager and then 2 uL of NanoLuc detection reagent was added to the plates. […]

[10] = qHTS for Activators of Parkin Expression: LOPAC Validation Assay (FLuc Reporter) (AID 720573)
Procedure, shortened: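 Neuronal cell line stably carrying FLuc/NLuc coincidence reporter under Parkin promoter; cells plated 24 h, then compounds added in 7-point dose response for 24 h at 37 C. FLuc luminescence read; normalized to DMSO and positive control (100%).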

With `COc1cc(C)c(Sc2cnc(NC(=O)c3ccc(CNC(C)C(C)(C)C)cc3)s2)cc1C(=O)N1CCN(C(C)=O)CC1` (stereo not drawn) the Potency [1] was 54.7 nM (active) and the outcome [2] was “inactive”.

With `OC[C@@H](O)[C@@H](O)[C@H](O)[C@@H](O)CO` the outcome [3] was “inactive” and the max response [4] was 2.04%.

With `C=CCNC1=C2C[C@@H](C)C[C@H](OC)[C@@H](O)[C@@H](C)C=C(C)[C@H](OC(N)=O)[C@@H](OC)C=CC=C(C)C(=O)NC(=CC1=O)C2=O` the Potency [1] was “inactive” and the outcome [2] was “inactive”.

In the case of `N#Cc1ccc(COC[C@H]2O[C@@H](n3c(NCc4ccc(Cl)c(Cl)c4)nc4c(N)ncnc43)[C@@H](O)[C@@H]2O)cc1`, the Potency [1] was 487 nM (active) and the outcome [2] was “inactive”.

For `Cc1cc(O)c2c(c1)C(=O)c1cccc(O)c1C2=O`, the outcome [5] was “inactive”, the outcome [3] was “inactive” and the outcome [6] was “inactive”. For the same compound, the max response [4] was -8.79%.

`O=C1c2cccc(O)c2C(=O)c2c(O)cc(CO)cc21` showed a max response [4] of 1.52%.

With `O=c1[nH]c(=O)n([C@H]2C[C@@H](O)[C@@H](CO)O2)cc1C=CBr` the outcome [7] was “inactive”, the outcome [8] was “inactive” and the outcome [9] was “inactive”. For the same compound, the outcome [10] was “inactive”.

In the case of `COc1ccc2cc([S+]([O-])Cc3ncc(C)c(OC)c3C)nc2c1`, the outcome [8] was “inactive”, the outcome [9] was “inactive” and the outcome [10] was “inactive”.

In the case of `Cn1c(Nc2ccc(C(F)(F)F)cc2)nc2cc(Oc3ccnc(-c4ncc(C(F)(F)F)[nH]4)c3)ccc21`, the outcome [2] was “inactive”.

In the case of `CN[C@H](CC(C)C)C(=O)N[C@H]1C(=O)N[C@@H](CC(N)=O)C(=O)N[C@@H]2C(=O)N[C@H]3C(=O)N[C@H](C(=O)N[C@H](C(=O)O)c4cc(O)cc(O)c4-c4cc3ccc4O)[C@H](O)c3ccc(c(Cl)c3)Oc3cc2cc(c3O[C@@H]2O[C@H](CO)[C@@H](O)[C@H](O)[C@@H]2O[C@H]2C[C@](C)(N)[C@H](O)[C@H](C)O2)Oc2ccc(cc2Cl)[C@H]1O`, the outcome [7] was “inactive”, the outcome [8] was “inactive” and the outcome [9] was “inactive”. For the same compound, the outcome [10] was “inactive”.

With `N#Cc1cc(NC(=O)Nc2nnc(-c3ccncc3)s2)ccc1-c1cn[nH]c1` the outcome [2] was “inactive”.

For `N#Cc1c(NC(=O)c2cccc3ccccc23)sc2c1CCCC2`, the Potency [1] was “inactive” and the outcome [2] was “inactive”.

For `C[C@]12CC[C@@H]3c4ccc(O)cc4CC[C@H]3[C@H]1CC[C@H]2O`, the outcome [3] was “inactive” and the max response [4] was -1.4%.

In the case of `CC(C=CC1=C(C)CCCC1(C)C)=CC=CC(C)=CC(=O)Nc1ccc(O)cc1`, the outcome [3] was “inactive”.

For `COc1cc2c(cc1OC)[C@@H]1C(=O)c3ccc4c(c3O[C@@H]1CO2)C=CC(C)(C)O4`, the Potency [1] was “inactive” and the outcome [2] was “inactive”.
